The campaign covered roughly 3,400 compounds. About 160 (4.7%) were called active.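 Rule for the calls: active = fitted curve reaches 30% activation at a concentration no higher than the top valid tested dose, luminescence rising; inconclusive = no clear call, values can overlap the other calls; inactive = signal moving opposite to the expected increase, plus the rest.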 A selection follows. Results with a measured potency or affinity are listed apart.
Assay: TCF/LEF reporter activation in neural progenitors – cell-based, iPS-derived NPC, luciferase, Wnt3a, cherry-pick, dose response (AID 1053144);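 note: Wnt3a stimulus is conditioned medium from Wnt3a-transfected mouse L cells at 5% in well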
Conditions: Wnt3a EC25, 24 h; series mostly up to 26 µM

activation, inactive:
Cc1ccc(NC(=O)CSc2nccn2Cc2ccco2)c(C)c1, CCC(=O)NCCc1nc2cc(NC(=O)c3ccc(Cl)cc3)ccc2n1C, Cn1c(CCNC(=O)c2ccco2)nc2cc(NC(=O)c3ccccc3)ccc21, Clc1ccccc1Nc1nc(-c2cccnc2)cs1, Nc1ccccc1-n1cccc1, Cc1ccc(S(=O)(=O)N2CCCC(C(=O)Nc3ccc(NC(=O)c4ccccn4)cc3)C2)cc1 (stereo not given), Oc1ccc(-c2csc(Nc3ncccn3)n2)c(O)c1, Clc1ccc(-c2nc3n(n2)Cc2ccccc2-3)cc1, COc1ccc(-c2nc3n(c2C)Cc2ccccc2-3)cc1, Cn1c(-c2ccc(F)c(F)c2)cc2onc(-c3ccccc3)c2c1=O, NC(=O)C1CCN(C(=O)c2cc3c(s2)CCCCC3)CC1, O=C(Nc1nc(-c2ccc3c(c2)OCCO3)cs1)C1CCCC1, O=C(Nc1nc(-c2nc3ccccc3s2)cs1)C1CC1, CC(C)(C)c1ccc(NC(=O)c2ccccc2)c([N+](=O)[O-])c1, O=C(Nc1ccc2c(c1)OCO2)Nc1ccccn1, Cc1ccc(CNC(=O)c2ccc(Cn3cc(-c4ccc(C)cc4)nc3-c3ccncc3)cc2)cc1, Clc1ccc(-c2cc(-c3ccccc3)on2)cc1, Nc1nc(-c2cc(-c3ccccc3)no2)cs1, COc1cccc(OCC(=O)Nc2ccccc2C(N)=O)c1, Cc1ccc(OCC(=O)Nc2ccccc2F)cc1, Cc1cc(C)c(C#N)c(N2CCSCC2)n1, O=C(Nc1ccc(Cl)cc1Cl)c1ccc2c(c1)OCCO2, O=C(Nc1ccccc1F)c1ccc2c(c1)OCO2, O=C(Nc1ncccc1O)c1ccc2ccccc2c1, O=C(Nc1cccnc1)c1ccc(Oc2ccccc2)cc1, Cc1nc(NC(=O)c2ccc3c(c2)OCCO3)ccc1Br, NC(=O)c1ccccc1NC(=O)c1ccc2c(c1)OCO2, COCCn1c(C)cc(C(=O)CSc2nc3ccccc3c(=O)n2Cc2ccco2)c1C, Nc1cc([N+](=O)[O-])ccc1OCc1ccccc1, O=C(Nc1cc2c(cc1Br)OCCCO2)c1ccccc1, C/C(=C\c1ccccc1)C(=O)NCCc1ccccc1, CN(CCO)C(=O)c1ccc(-c2nn(C)c(=O)c3ccccc23)cc1, O=C(Nc1ccc2c(c1)CCC2)c1cccs1, O=C(Nc1cccc(F)c1)Nc1ccc2c(c1)CCC2, O=C(CCNC(=O)c1ccc(Cl)cc1)NC1CCCCCC1, CCOc1cc(/C=N/NC(=O)CSc2nnc(C)s2)ccc1OCc1ccccc1Cl, O=c1oc(CCO)cc2ccc(-c3ccc4[nH]ccc4c3)cc12, O=c1c2ccccc2oc2cc(-c3ccc4cc[nH]c4c3)ccc12, CC1CCc2c(sc(/N=C/c3ccco3)c2C(N)=O)C1 (stereo not given), Fc1ccc2cc(-c3ccccc3F)ncc2c1, Cc1cc(NC(=O)c2ccc(OCC3CCCO3)cc2)ccc1Br (stereo not given), O=c1c2ccccc2nc2c3ccccc3c(NCc3ccccn3)nn12, O=C(CSc1nc2ccccc2c(=O)n1NC(=O)c1ccccc1)c1ccc(Cl)cc1, Cn1cccc1C(=O)OCC(=O)Nc1ccc2c(c1)OCCO2, Cc1ccccc1Cn1nnc(C(=O)Nc2ccc3c(c2)OCCO3)c1N, Fc1ccccc1-c1nc2ccccc2[nH]1, CCOC(=O)c1sc(=NC(=O)c2ccc(C)cc2)n(C)c1C, CCOC(=O)c1sc(=NC(=O)c2ccccc2)n(C)c1C, NC(=O)c1cc(Cl)ccc1OCC(=O)Nc1ccc2c(c1)OCO2, Oc1ccccc1/C=N/Nc1cccc2cccnc12, O=C(O)c1ccc(N/N=C/c2cccc3cccnc23)cc1, Cc1ccc(C(=O)Nc2cccc(C(=O)N3CCOCC3)c2)cc1, Cn1cccc1C(=O)OCC(=O)N1CCc2ccccc21, O=C(N=Nc1c(O)[nH]c2ccc(Br)cc12)c1ccco1, COC(=O)N=Nc1c(O)[nH]c2ccc(Br)cc12, O=C1CCN(Cc2ccccc2)C=C1c1ccc2ccccc2c1, CC(C)=CC(=O)Nc1ccc(Cl)cc1, O=C(NCCc1cccc(Cl)c1)c1ccc2c(c1)OCO2, O=C(/C=C/c1ccco1)Nc1cccnc1, COc1cccc(NC(=O)/C=C/c2ccco2)c1, Cc1ccc(-n2nc3ccc(NC(=O)/C=C/c4ccco4)cc3n2)cc1, O=C(/C=C/c1ccco1)Nc1cccnc1Cl, COc1ccc(-c2cc3nc4n(c(=O)c3s2)CCCCC4)cc1, COc1cccc(-c2cc(C(=O)N3CCCCCC3)no2)c1, O=C(COc1ccc(F)cc1Cl)NC1CCCCCC1, COc1ccc2c(c1)-c1nc(NC(=O)c3ccco3)sc1CC2, COc1ccc(C(=O)O/N=C(\N)c2ccc(Br)cc2)cc1, N/C(=N\OC(=O)c1ccco1)c1cccnc1, Cc1cccc(C(=O)O/N=C(\N)c2ccc(Cl)cc2)c1, COc1ccccc1C(=O)O/N=C(\N)c1ccccn1, COc1ccccc1C(=O)O/N=C(\N)c1ccccc1Cl, N/C(=N\OC(=O)c1ccco1)c1ccccc1, COc1ccc(-c2cc(-c3ccc(C)cc3)n[nH]2)c(O)c1, NS(=O)(=O)c1ccc2nc(NC(=O)Nc3ccccc3F)sc2c1, Cc1ccc2[nH]c(-c3cccc(N)c3)cc2c1, O=C(/C=C/c1ccc(F)cc1)NCCC1=CCCCC1, CC(C)(C)c1ccc(NC(=O)c2ccc(=O)[nH]n2)cc1, COc1ccc2cc(-c3ccsc3)ncc2c1, CC1(C)CC(=O)C2=C(C1)Nc1ccccc1NC2c1ccc2c(c1)OCO2 (stereo not given), O=C1CC(c2ccco2)CC2=C1C=Nc1ccccc1N2 (stereo not given)

— PubChem BioAssay AID1053144 (Broad Institute, 2014)
